The values below come from ChEMBL document CHEMBL1961873, “Compounds: GSK PKIS; Assays: Nanosyn kinase panel” (2012).

Assay [1] concerns the target Protein kinase C gamma type (Homo sapiens) (UniProt P05129). Particulars: at 1 µM.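 Note: each value is an averaged percent inhibition of the enzyme.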
Assay [2] addresses T1, Protein kinase C iota type (Homo sapiens) (UniProt P41743).
T1 sequence (whole entry): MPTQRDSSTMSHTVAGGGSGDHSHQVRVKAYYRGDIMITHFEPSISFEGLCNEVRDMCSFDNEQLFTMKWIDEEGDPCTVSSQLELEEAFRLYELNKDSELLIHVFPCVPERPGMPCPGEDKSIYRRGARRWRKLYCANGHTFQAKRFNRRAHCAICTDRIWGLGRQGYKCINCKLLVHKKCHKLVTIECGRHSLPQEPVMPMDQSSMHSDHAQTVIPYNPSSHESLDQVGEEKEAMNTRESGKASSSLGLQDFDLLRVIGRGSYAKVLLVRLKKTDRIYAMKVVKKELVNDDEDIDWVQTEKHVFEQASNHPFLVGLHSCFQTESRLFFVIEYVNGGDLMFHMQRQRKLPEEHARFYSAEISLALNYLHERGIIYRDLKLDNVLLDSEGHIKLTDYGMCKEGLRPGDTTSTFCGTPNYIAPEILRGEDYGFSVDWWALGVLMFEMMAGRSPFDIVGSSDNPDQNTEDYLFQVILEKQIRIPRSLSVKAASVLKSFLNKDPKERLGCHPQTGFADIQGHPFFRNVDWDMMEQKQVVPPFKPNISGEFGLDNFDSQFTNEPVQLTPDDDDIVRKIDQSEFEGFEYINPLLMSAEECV
Particulars: at 0.1 µM.

The target of assay [3] is T1, Protein kinase C iota type (Homo sapiens). Particulars: at 1 µM.
Assay [4] addresses Protein kinase C theta type (Homo sapiens) (UniProt Q04759). Particulars: at 0.1 µM.
Assay [5] has the same target. Particulars: at 1 µM.
In assay [6] the target is Protein kinase C beta type (Homo sapiens) (UniProt P05771). Particulars: at 0.1 µM.
Chain of Protein kinase C beta type (Homo sapiens) (P05771 2-671 limits assumed): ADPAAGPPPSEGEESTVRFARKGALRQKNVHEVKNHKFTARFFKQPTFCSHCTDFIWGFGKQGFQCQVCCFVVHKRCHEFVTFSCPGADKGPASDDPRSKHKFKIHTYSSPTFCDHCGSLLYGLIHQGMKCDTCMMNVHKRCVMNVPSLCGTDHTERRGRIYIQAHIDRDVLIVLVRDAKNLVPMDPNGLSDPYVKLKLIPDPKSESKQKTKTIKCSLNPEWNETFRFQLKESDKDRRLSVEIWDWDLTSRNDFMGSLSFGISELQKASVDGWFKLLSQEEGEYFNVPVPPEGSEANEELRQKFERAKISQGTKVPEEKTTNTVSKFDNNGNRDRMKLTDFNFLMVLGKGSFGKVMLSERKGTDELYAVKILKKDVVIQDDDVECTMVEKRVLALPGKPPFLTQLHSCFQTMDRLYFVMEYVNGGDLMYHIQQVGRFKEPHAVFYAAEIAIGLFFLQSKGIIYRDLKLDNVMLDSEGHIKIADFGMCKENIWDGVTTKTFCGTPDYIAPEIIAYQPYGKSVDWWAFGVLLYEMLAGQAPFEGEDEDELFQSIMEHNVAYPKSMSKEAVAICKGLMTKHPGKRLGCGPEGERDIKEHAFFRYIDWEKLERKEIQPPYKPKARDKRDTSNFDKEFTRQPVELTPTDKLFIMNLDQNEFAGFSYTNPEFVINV
For assay [7] the target is unchanged. Particulars: at 1 µM.
Assay [8] concerns the target T2, Serine/threonine-protein kinase D1 (Homo sapiens) (UniProt Q15139).
T2 sequence (whole entry): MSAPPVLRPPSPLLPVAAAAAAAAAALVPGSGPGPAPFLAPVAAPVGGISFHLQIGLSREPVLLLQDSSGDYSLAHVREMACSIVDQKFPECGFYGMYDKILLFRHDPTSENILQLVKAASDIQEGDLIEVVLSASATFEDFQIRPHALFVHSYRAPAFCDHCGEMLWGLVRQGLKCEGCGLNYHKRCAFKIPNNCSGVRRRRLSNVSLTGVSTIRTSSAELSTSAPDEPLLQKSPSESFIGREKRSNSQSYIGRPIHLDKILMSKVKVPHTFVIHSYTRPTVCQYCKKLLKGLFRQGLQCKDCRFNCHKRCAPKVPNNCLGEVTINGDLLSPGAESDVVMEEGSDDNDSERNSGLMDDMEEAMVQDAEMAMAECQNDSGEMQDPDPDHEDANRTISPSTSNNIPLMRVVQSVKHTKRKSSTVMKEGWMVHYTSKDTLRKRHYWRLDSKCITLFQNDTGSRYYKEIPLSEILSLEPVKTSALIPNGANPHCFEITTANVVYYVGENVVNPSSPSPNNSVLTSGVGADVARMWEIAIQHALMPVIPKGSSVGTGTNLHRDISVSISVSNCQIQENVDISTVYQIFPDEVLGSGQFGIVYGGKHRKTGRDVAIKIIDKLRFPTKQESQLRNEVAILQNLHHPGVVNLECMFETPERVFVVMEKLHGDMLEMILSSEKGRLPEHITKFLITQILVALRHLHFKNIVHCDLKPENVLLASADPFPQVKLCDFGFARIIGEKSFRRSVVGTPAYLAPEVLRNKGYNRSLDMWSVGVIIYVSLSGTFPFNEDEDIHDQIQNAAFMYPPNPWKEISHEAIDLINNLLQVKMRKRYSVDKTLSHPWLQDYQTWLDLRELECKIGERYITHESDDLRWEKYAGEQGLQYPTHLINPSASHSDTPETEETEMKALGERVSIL
Particulars: at 0.1 µM.

In assay [9] the target is T2, Serine/threonine-protein kinase D1 (Homo sapiens). Particulars: at 1 µM.
The target in assay [10] is T3, Serine/threonine-protein kinase D2 (Homo sapiens) (UniProt Q9BZL6).
T3 sequence (whole entry): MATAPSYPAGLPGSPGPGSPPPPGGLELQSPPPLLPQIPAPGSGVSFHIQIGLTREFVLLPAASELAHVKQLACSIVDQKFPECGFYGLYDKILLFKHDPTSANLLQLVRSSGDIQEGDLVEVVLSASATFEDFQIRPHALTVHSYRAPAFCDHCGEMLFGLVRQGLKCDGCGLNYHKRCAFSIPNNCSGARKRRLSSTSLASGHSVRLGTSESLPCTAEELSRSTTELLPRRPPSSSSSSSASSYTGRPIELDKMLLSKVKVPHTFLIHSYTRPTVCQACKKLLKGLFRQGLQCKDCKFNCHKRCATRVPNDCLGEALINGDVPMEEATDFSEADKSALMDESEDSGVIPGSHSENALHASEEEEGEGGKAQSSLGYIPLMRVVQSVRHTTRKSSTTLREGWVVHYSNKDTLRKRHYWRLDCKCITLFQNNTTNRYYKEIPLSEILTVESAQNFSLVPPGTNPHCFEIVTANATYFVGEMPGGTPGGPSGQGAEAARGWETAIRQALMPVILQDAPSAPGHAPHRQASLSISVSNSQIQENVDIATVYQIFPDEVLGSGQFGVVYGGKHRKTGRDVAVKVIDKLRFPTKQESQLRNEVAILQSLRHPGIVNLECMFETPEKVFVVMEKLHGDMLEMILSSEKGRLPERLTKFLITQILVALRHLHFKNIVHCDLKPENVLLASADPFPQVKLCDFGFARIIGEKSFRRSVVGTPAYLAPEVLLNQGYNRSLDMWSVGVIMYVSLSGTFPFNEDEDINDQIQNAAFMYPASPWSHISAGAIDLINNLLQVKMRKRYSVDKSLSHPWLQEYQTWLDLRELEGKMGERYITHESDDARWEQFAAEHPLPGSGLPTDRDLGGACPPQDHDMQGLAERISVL
Particulars: at 0.1 µM.

In assay [11] the target is T3, Serine/threonine-protein kinase D2 (Homo sapiens). Particulars: at 1 µM.
Assay [12] deals with T4, Serine/threonine-protein kinase D3 (Homo sapiens) (UniProt O94806).
T4 sequence (whole entry): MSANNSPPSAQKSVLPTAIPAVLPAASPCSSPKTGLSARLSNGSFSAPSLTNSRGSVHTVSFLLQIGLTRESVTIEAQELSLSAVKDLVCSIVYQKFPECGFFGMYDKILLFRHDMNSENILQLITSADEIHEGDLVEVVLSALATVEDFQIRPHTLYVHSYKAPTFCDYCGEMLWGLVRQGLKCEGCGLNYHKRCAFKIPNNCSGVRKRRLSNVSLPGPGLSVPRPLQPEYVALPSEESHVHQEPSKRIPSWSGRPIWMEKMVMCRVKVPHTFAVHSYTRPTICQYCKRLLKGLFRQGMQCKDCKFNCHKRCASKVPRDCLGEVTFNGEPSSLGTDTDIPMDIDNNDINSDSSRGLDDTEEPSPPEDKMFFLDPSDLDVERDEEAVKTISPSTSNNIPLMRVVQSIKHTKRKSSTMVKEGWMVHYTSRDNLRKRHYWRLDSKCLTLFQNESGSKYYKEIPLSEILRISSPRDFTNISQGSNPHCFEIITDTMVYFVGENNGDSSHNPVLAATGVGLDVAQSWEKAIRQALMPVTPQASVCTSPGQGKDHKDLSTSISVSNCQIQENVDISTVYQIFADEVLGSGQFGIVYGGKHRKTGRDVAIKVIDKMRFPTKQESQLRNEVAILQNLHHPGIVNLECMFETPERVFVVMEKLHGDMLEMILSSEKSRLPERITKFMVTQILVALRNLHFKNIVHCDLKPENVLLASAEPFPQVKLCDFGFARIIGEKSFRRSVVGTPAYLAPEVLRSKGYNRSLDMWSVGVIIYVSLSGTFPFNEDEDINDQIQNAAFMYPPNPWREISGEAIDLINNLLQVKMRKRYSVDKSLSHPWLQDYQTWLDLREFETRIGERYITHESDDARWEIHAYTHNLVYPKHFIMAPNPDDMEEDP
Particulars: at 0.1 µM.

The target of assay [13] is T4, Serine/threonine-protein kinase D3 (Homo sapiens). Particulars: at 1 µM.
Assay [14] concerns the target T5, cGMP-dependent protein kinase 1 (Homo sapiens) (UniProt Q13976).
T5 sequence (whole entry): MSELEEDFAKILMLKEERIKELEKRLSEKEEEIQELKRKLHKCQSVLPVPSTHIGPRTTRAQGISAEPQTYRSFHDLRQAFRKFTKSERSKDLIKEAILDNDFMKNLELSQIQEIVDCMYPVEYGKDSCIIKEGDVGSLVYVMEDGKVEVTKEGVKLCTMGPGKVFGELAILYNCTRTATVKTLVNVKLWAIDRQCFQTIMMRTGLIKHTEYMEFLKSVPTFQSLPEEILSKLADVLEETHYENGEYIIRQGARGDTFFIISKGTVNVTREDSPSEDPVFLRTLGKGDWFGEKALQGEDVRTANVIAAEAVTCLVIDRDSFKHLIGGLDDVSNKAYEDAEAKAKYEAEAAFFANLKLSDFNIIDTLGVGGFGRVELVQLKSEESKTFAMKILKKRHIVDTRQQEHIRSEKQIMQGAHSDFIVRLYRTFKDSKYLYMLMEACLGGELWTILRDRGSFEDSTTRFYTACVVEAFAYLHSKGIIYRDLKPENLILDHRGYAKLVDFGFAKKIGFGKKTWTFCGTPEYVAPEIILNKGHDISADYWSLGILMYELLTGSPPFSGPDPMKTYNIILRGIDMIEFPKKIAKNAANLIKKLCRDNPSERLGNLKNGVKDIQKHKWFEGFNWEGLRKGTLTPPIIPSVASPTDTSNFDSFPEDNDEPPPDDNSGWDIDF
Particulars: at 0.1 µM.

In assay [15] the target is T5, cGMP-dependent protein kinase 1 (Homo sapiens). Particulars: at 1 µM.
The target of assay [16] is T6, cGMP-dependent protein kinase 2 (Homo sapiens) (UniProt Q13237).
T6 sequence (whole entry): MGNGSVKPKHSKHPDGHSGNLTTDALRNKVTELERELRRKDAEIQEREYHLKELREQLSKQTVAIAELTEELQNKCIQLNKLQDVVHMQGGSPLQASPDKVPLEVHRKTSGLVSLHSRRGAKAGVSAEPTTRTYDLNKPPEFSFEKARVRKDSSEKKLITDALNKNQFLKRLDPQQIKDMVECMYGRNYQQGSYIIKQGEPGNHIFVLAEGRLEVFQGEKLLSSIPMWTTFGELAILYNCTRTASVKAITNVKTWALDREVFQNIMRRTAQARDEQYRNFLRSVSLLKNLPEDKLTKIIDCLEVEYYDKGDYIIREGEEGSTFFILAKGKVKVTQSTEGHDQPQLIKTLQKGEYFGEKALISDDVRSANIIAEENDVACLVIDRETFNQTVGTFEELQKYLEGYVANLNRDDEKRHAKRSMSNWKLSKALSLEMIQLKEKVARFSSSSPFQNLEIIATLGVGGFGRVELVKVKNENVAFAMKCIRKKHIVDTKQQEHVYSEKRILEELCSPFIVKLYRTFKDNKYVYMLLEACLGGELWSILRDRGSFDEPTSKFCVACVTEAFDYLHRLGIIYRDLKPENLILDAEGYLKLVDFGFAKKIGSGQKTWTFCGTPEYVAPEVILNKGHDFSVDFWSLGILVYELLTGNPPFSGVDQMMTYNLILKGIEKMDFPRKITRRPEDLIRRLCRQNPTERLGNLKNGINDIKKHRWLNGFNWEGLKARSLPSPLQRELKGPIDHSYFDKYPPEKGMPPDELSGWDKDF
Particulars: at 0.1 µM.

Assay [17] deals with T6, cGMP-dependent protein kinase 2 (Homo sapiens). Particulars: at 1 µM.
The target in assay [18] is T7, cAMP-dependent protein kinase catalytic subunit PRKX (Homo sapiens) (UniProt P51817).
T7 sequence (whole entry): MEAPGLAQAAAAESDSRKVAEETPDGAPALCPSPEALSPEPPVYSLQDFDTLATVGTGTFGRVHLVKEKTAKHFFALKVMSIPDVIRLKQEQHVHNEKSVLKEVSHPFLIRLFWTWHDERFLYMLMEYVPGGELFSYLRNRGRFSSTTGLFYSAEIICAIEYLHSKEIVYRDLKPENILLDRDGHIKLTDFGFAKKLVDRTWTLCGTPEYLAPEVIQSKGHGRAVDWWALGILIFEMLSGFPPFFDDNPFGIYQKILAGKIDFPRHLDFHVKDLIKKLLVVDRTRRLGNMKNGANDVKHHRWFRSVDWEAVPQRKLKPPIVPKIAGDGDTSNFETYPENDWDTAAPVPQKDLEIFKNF
Particulars: at 0.1 µM.

Assay [19] deals with T7, cAMP-dependent protein kinase catalytic subunit PRKX (Homo sapiens). Particulars: at 1 µM.
For assay [20], the target named is Rho-associated protein kinase 1 (Homo sapiens) (UniProt Q13464). Particulars: at 0.1 µM.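 Note: values are mean percent inhibition of ROCK1.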
Chain of Rho-associated protein kinase 1 (Homo sapiens) (Q13464 2-1354 limits assumed): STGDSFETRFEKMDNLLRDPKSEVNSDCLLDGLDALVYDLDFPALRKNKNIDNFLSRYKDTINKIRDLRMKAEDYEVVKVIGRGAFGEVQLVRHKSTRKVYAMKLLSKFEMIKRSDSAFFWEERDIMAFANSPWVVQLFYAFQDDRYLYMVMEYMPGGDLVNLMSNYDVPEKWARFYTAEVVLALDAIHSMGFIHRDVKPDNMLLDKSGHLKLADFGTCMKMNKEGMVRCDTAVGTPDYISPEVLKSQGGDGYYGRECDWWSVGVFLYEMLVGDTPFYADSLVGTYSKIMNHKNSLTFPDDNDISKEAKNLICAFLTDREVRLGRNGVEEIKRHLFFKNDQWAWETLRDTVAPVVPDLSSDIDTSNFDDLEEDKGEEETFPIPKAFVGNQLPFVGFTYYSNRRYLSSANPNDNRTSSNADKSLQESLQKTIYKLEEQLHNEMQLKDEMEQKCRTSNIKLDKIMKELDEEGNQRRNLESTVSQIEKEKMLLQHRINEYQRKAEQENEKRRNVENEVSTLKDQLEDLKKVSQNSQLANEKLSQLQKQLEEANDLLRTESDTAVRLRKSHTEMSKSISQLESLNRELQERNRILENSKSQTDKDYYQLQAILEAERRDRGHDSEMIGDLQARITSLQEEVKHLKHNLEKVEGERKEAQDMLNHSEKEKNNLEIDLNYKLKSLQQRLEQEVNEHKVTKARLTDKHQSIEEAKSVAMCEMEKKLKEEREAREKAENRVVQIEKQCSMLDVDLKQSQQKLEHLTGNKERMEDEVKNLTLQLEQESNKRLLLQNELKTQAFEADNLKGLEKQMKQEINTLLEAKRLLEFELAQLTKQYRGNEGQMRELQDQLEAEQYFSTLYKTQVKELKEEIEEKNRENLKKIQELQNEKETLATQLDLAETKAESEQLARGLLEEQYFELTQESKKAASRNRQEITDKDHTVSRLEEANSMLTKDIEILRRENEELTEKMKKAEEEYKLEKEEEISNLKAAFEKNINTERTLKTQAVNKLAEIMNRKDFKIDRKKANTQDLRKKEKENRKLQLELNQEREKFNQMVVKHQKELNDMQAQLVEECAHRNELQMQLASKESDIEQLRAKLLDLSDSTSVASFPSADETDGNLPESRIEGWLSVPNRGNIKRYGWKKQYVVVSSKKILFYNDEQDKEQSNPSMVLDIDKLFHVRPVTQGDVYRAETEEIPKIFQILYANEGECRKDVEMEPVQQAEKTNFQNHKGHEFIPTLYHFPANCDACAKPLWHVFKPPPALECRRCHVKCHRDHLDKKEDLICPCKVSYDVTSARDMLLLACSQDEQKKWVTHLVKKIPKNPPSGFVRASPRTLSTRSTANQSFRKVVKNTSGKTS

Chain of Protein kinase C theta type (Homo sapiens) (Q04759 whole entry, looked up): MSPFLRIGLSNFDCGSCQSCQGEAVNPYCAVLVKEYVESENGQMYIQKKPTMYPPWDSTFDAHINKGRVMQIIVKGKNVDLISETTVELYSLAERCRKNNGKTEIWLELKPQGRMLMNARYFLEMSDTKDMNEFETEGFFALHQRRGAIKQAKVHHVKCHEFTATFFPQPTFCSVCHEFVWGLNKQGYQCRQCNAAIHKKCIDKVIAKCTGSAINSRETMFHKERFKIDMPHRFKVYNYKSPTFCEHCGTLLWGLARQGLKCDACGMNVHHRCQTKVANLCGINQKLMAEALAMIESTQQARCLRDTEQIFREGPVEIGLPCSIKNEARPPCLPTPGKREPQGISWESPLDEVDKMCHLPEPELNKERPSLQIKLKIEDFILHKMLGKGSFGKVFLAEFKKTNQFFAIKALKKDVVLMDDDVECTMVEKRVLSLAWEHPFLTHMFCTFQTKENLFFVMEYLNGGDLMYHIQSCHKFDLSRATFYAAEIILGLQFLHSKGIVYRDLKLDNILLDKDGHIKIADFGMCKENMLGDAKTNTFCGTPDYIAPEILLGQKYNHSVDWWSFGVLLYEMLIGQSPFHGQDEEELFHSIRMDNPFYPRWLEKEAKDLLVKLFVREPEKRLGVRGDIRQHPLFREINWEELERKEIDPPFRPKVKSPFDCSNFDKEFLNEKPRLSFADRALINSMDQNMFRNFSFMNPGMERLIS

For orientation: inhibition means the percentage by which the read-out fell short of the control. Low values mean little suppression, high ones strong suppression. Take `CCn1c(-c2nonc2N)nc2cnc(Oc3cccc(NC(=O)c4ccc(N(C)C)cc4)c3)cc21`: the inhibition in assay [1] turned out to be 28.3%; in [2], 6.04%; in assay [3] it was 45%; in [4], 5.55%; in [5], 32.3%; in assay [6], 4.27%. In addition, the inhibition in assay [7] stood at 21.8%; in assay [8], 1.61%; in [9], 4.29%; in assay [10] it was 1.81%; in [11] it was 5.77%; in assay [12], 1.61%. In addition, the inhibition in [13] was determined as 2.97%; in [14], 56.1%; in [15], 73%; in [16], 21.7%; in [17], 60.8%; in [18], 12.9%. In addition, the inhibition in [19] turned out to be 55.8%; in assay [20], 85.5%.
Turning to `COc1ccc(-c2cc(-c3c[nH]nc3-c3ccccn3)ccn2)cc1`, the inhibition in assay [1] was 1.71%; in assay [2] it was 1.68%; in [3] it was 0.87%; in [4], 2.82%; in assay [5], 5.05%; in assay [6] it was 0.62%. The inhibition in assay [7] was found to be 1.96%; in [8], 8.14%; in assay [9] it was 37.8%; in assay [10], 9.14%; in assay [11], 44.8%; in assay [12], 7.96%. In addition, the inhibition is 27.2% in [13]; 1.9% in [14]; 5.45% in assay [15]; 3.27% in assay [16]; 4.61% in [17]; 2.8% in [18]. In addition, the inhibition in [19] came to 6.17%; in assay [20] it was 1.04%.
